Screening data as filed in PubChem.
ST2 inh = IL1RL1 inhibition | inhibition, % for hits at 17 µM | AlphaLISA ST2-Fc/biotin-IL-33 interaction, 1 h | AID 1259354 | 2.3% of 78,000 active | Q01638; in the data active = inhibition above about 30%
Target sequence (Q01638 whole entry, looked up): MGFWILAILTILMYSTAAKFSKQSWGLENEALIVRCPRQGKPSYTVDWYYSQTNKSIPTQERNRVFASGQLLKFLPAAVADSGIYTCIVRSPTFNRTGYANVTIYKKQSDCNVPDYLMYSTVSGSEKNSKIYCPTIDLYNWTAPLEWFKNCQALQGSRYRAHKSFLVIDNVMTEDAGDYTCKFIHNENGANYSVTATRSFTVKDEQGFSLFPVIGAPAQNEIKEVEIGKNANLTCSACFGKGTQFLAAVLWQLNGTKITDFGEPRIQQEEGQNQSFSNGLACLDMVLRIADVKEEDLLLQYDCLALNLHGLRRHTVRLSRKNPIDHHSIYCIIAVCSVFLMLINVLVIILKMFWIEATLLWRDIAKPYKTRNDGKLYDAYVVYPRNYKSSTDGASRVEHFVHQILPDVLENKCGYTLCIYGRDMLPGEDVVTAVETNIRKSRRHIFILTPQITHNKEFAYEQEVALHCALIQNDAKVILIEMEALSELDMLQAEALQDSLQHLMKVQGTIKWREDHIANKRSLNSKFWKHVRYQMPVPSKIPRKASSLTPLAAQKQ
Large screens that a line does not name were inactive. This is one part of a sample in which hits are shown more often than they occur.

Cc1ccc(-n2nc3c(c2NC(=O)c2cc(Br)ccc2Cl)CS(=O)C3)cc1 (configuration not stated)	none
CCn1cc(S(=O)(=O)CC(=O)NC2CCCCC2)c2ccccc21	none
COc1cc(C(=O)Nc2c(C(=O)Nc3ccc(F)cc3)oc3ccccc23)cc(OC)c1OC	none
Cc1nc2sc(C(c3ccccc3)N3CCN(c4ccccc4)CC3)c(O)n2n1 (configuration not stated)	none
O[C@@H]1C[C@@H](c2nc(-c3ccc4c(c3)OCO4)no2)N(C2CCOCC2)C1	ST2 inh 33.0%
CCN(CC)c1ccc(/C=C2\N=C(SC)SC2=O)cc1	ST2 inh 63%
CCN(CC)c1ccc(C2C3=C(CC(C)(C)CC3=O)Nc3nc(SC)[nH]c(=O)c32)cc1 (configuration not stated)	none
COc1ccc(CN2C[C@H](O)C[C@H]2c2nc(Cc3ccc(F)cc3Cl)no2)c2ccccc12	none
COCCn1c(CNS(=O)(=O)c2ccc(C)cc2C)nc2cccnc21	none
C=C(C)COc1ccc2cc(-c3nc4ccccc4s3)c(=O)oc2c1	none
O=C(CSc1nc2ccccc2c2nc3ccccc3n12)NCC1CCCO1 (configuration not stated)	none
CSc1ccc(-c2nc(CSCC(=O)NC3CCCC3)c(C)o2)cc1	none
C=CCc1cccc(C=Nc2ccc(Br)cc2)c1O	ST2 inh 39%
Fc1ccccc1CN1CCN(c2ccccn2)CC1	none
COc1cc(CC2(CCC(=O)N3CCN(C(=O)c4cccs4)CC3)CCC(=O)N2)ccc1F (configuration not stated)	none
COc1ccccc1N=C1C(=O)Nc2ccccc21	none
COc1ccc(N(CC(=O)Nc2ccc(F)cc2)S(C)(=O)=O)cc1Cl	none
NNc1ccc2c(Cl)cc(Cl)c(O)c2n1	ST2 inh 35.0%
O=C(NCc1ccccc1)NS(=O)(=O)c1ccccc1Cl	none
O=[N+]([O-])c1ccc(N2CCN(Cc3cccnc3)CC2)cc1	none
Cc1ccccc1C1NC(=O)NC2=C1C(=O)CCC2 (configuration not stated)	none
O=C1ON=C(c2ccccc2)/C1=C\c1ccc(C(=O)O)cc1	none
COc1ccccc1N=c1oc2ccccc2cc1C(=O)NC(C)=O	none
CCOC(=O)C(C)(C)Sc1nc2c(c(=O)n1-c1ccc(Br)cc1)SCC2	none
CCC(C)n1c(Cc2ccc(O)cc2)n[nH]c1=O (configuration not stated)	ST2 inh 33%
CCOC1=NC2Nc3ccccc3N(CC)C2C1c1ccc([N+](=O)[O-])cc1 (configuration not stated)	none
CCOC(=O)c1[nH]c(=O)[nH]c1CN1CCC2(CCN(C)CC2)C1	none
O=S(=O)(Nc1ccc(Cl)cc1)c1cccc2cccnc12	none
COc1ccc(-n2nc3c(c2NC(=O)c2ccc(OC)cc2OC)CSC3)cc1	none
CSc1ccc(-c2nc(CSCC(=O)N3CCN(C)CC3)c(C)o2)cc1	none
O=C(NC1CCCCC1)c1cc(=O)[nH]c2ccc(S(=O)(=O)N3CCCC3)cc12	none
Cc1ccc(C2=NN(C(=O)CCC(=O)O)C(c3ccc(Cl)cc3)C2)cc1 (configuration not stated)	none
CC1CCN([C@@H]2[C@H](O)[C@H](CO)O[C@@H]2CNC(=O)c2cccs2)CC1	none
Cc1cc(NC(=O)CS(=O)(=O)c2cn(Cc3ccccc3Cl)c3ccccc23)no1	none
O=c1oc2ccccc2cc1-c1csc(Nc2ncccn2)n1	ST2 inh 34.0%
Cc1ccc(NS(=O)(=O)c2ccc([N+](=O)[O-])cc2)cc1	none
Cc1ccc(/C=C(/C#N)c2nc(-c3ccc(Cl)c(Cl)c3)cs2)o1	none
CCOC(=O)C(CC)Sc1nc2c(c(=O)n1-c1ccc(C)cc1)SCC2 (configuration not stated)	none
CCc1ccc(OCC(=O)NCc2cccnc2)cc1	none
CCC(=O)N1CCc2cc(Br)cc(S(=O)(=O)Nc3c(C)cc(C)cc3C)c21	none
COc1ccc(NC(=O)NC2CCCN(C3CCCCCC3)C2)cc1OC (configuration not stated)	none
O=C(O)CSc1nnnn1-c1ccccc1	none
O=C(C1CC1)N1CCc2cc(S(=O)(=O)NCc3ccc4c(c3)OCO4)ccc21	ST2 inh 36.0%
Cc1cc(NC(=O)/C=C\c2ccc3c(c2)OCO3)nc2c1c(=O)oc1ccccc12	ST2 inh 43%
CCn1cnc2sc(C(=O)N3CCN(c4ccc(F)cc4)CC3)c(C)c2c1=O	none
Cc1ccc2c(c1)c1c3n2CCN(CCC#N)C3CCC1 (configuration not stated)	none
O=C(CSc1c2c(nc3ccccc13)CCC2)Nc1cccc(Cl)c1	none
Cc1ccc(NC(=O)c2cnc3sccn3c2=O)cc1F	none
O=C(Nc1c2c(nn1-c1ccc(F)cc1)CS(=O)C2)c1ccc(F)cc1 (configuration not stated)	none
COc1ccc(Cn2c(CNS(=O)(=O)c3ccccc3)nc3cccnc32)cc1	none
COC(=O)c1c(C)oc2ccc(OC(=O)c3cc4ccccc4o3)cc12	none
O=[N+]([O-])c1ccccc1C=Nc1ccc2nc(-c3ccccc3)[nH]c2c1	none
O=C1CCC(C(=O)N2CCCCCCC2)CN1CCc1ccccc1 (configuration not stated)	none
